Source: PubChem BioAssay (NCI)
The panel holds about 83,000 compounds, 20% with a hit somewhere; the sample as a whole holds those more often.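 Values shown are percent growth following 48 h exposure of cells in 96-well plates to a single concentration of compound; below 10 was considered active.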 Values without a mark were called inactive. Calls of active or inactive are those of the source.

Each compound was assayed on TK-10 renal (assay: NCI-60 one-dose screen, 48 h (100 = growth as untreated, 0 = no growth, -100 = all killed)). Settings: 10 µM unless noted.
`CCc1cc2c(cc1Cl)nc1c(=O)[nH]c(=O)nc-1n2CCOCC(C)(C)C` showed a growth of 160%. `Cc1cc(=O)[nH]c(O)c1C#N` gave a growth of 107%. With `CC1(C)CC[C@]23CC[C@]4(C)[C@H](CC[C@@H]5[C@@]6(C)CC[C@H](NCO)C(C)(C)[C@@H]6CC[C@]54C)[C@H]2[C@H]1OC3` the growth was 122%. In the case of `CC(C)[C@H]1c2[nH]c3ccccc3c2C[C@H]2C(=O)N(CCCCCCC(=O)NO)CC(=O)N12`, the growth is reported as 72%. Compound `Cn1cc(-c2nc(N)nnc2-c2c[nH]c3ccc(Br)cc23)c2cc(F)ccc21` has a growth of 131%. With `CCCCCCCCCCCC(=O)NC(C)(C)C(=O)N1CCCC1C(=O)NC(C)(C)C(=O)NC(C)(C)C(=O)N1CCCC1C(=O)NC(C)(C)C(=O)NC(C)(C)C(=O)N1CCCC1C(=O)NC(C)C(=O)NCCC(=O)NC(C)C(=O)NC(C)(C)C(=O)NC(C)(C)C(=O)NC(C)(C)C(=O)NCCC(=O)NC(C)(C)C(=O)NC(C)(C)C(=O)NC(C)(C)C(=O)NC(C)C(=O)NCCC(=O)O` (stereo unspecified) the growth was -97.1% (active). `CN1CCN(c2ccc(Nc3nc(NCCNC(=O)c4ccccc4)c4sccc4n3)cc2)CC1` showed a growth of 137%. For `Cc1[nH]c(C(=O)Nc2ccccc2OCc2cccc(C(=O)NCCN)c2)cc1Cl`, the growth was 98.9%. In the case of `CCCc1[nH]c(-c2cc(N)ccc2Cl)c2c1C(=O)CCCC2`, the growth is reported as 107%. `O=C(Nc1ccc(N=Cc2c(O)[nH]c3ccccc23)cc1)Nc1ccc(S(=O)(=O)Nc2ncccn2)cc1` was tested, and the growth was 108%. Compound `CC1=Cc2ccccc2OC12C=Cc1ccccc1O2` (stereo unspecified) has a growth of 180%.
